# FXIa inh: inhibitors of human coagulation factor XIa; P03951; 33,000 compounds, 0.3% hits; purified human FXIa, fluorogenic AMC substrate cleavage; inhibition, % at 10 µM;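 active = inhibition above 40% in the primary screen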;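 also: 0% = enzyme without compound and 100% = blank wells lacking enzyme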
# FXIIa inh: inhibitors of human coagulation factor XIIa; P00748; purified human FXIIa, AMC substrate fluorescence, 2 h; inhibition, % at 10 µM; 33,000 compounds, 0.2% hits; AID 701; in the data active = inhibition above about 30%;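 also: 0% = enzyme with vehicle only and 100% = no enzyme blank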
# Target sequence (P00748 20-372 limits assumed): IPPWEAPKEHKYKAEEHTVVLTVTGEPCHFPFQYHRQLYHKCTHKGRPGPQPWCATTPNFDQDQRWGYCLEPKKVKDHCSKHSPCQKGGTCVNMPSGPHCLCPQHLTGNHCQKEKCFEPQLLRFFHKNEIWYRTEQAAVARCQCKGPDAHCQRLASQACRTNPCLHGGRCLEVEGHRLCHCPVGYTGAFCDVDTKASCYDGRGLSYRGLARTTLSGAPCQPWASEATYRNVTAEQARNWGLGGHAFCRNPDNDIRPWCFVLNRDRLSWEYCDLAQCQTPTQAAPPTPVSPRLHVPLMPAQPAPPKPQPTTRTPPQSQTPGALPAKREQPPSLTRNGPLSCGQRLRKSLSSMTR
# Target sequence (P00748 373-615 limits assumed): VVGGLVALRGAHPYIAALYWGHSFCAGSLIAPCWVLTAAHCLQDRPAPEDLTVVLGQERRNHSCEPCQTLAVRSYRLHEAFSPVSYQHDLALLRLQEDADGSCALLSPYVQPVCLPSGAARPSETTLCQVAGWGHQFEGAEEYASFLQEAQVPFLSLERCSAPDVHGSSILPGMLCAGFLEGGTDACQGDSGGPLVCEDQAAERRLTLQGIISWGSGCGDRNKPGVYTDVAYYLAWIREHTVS
# Active calls of the source: *; · = no result shown. This is one part of a sample in which hits are shown more often than they occur.
SMILES,FXIa inh,FXIIa inh
CC(=O)Oc1cc2oc(=O)cc(C)c2cc1OC(C)=O,-0.2,-1.4
Cc1ccc(-c2n[nH]c(=O)c3ccccc23)cc1S(=O)(=O)N(C)CCO,17.8,-12.7
CC(C)c1ccc(N(CC(=O)NCCSC(C)(C)C)S(C)(=O)=O)cc1,6.9,-0.6
O=S(=O)(Cc1ccccc1)N1CCC(c2nc(-c3cccs3)no2)CC1,45.6*,-10.2
COc1ccc(C2=CC(=O)OC3(CCCC3)O2)cc1,25.9,-10.2
Cc1csc(-c2cnn(-c3ccccc3)c2NC(=O)c2ccc(C(F)(F)F)cc2)n1,-6.6,6.7
CC1=C(C(=O)OC(C)C)C(c2coc3ccccc3c2=O)C2=C(CCCC2=O)N1 (stereo not given),50.4*,7.4
O=C(N/C=N/OCc1ccc(Cl)cc1Cl)NOCc1ncc(C(F)(F)F)cc1Cl,-1.1,13.3
Fc1cccc(Nc2cc(-n3cccn3)ncn2)c1,1.2,3.9
CCCCCCCOc1ccc(OC(=O)c2ccncc2)cc1,-4.3,-1.0
O=S(=O)(c1ccc(C2CCCCC2)cc1)N1CCCC1,5.6,9.4
CCC1CC2CC(NC(C)=O)C1C2 (stereo not given),47.4*,3.6
Cn1c(CSCc2ccc(Cl)cc2)nnc1SCC(=O)Nc1nc2ccccc2s1,4.5,6.8
CC(=O)Nc1cccc(-c2nnc(SCC(=O)n3c4c(c5ccccc53)CCCC4)n2C)c1,-0.7,-3.4
N#Cc1cc2c(nc1SCC(=O)Nc1sc3c(c1C#N)CCC3)CCCCCC2,-5.3,7.1
CN(C)CCNCc1ccc(OC2CCCC2)cc1,0.2,5.2
Cc1cccc(NC2=C(Cl)C(=O)OC2NC(=O)c2ccccc2)c1 (stereo not given),15.2,-12.2
CC(=O)N[C@H]1C[C@@H]1c1ccccc1,3.0,5.9
CCc1ccc(CC2S/C(=C(\C#N)C(C)=O)NC2=O)cc1 (stereo not given),49.3*,6.7
CC(C)c1ccccc1OCCNS(C)(=O)=O,-3.8,6.9
O=C(c1cccs1)N1CCN(S(=O)(=O)Cc2ccccc2)CC1,-1.0,7.8
CC(C)(C)NC(=O)c1ccccc1-c1nc(-c2ccccc2Cl)no1,-2.3,12.7
COc1ccc(-c2nc(N)n(C(C)=O)n2)cc1,-1.9,27.1
Cc1ccc(C(=O)n2nc(-c3cccnc3)nc2N)cc1,42.5*,92.0*
COC(=O)c1cc(=O)n(CCc2ccc(OC)c(OC)c2)c(=Nc2ccc(F)c(Cl)c2)s1,9.5,0.7
SMILES,FXIa inh,FXIIa inh
CN(C)C(=O)N1CCN(C(=O)N2CCOCC2)CC1,4.5,8.4
CSc1nc(C)cc(SCCO)n1,1.6,2.8
N#Cc1cc2c(nc1SCC(=O)Nc1sc3c(c1C#N)CCC3)CCC2,41.5*,2.1
COc1ccc(OC)c(C2/C(=C(\O)c3c(C)nc4ccccn34)C(=O)C(=O)N2CCCN(C)C)c1 (stereo not given),-5.5,8.1
Cc1ccc(-c2n[nH]c(=O)c3ccccc23)cc1S(=O)(=O)NCCO,-6.4,38.5*
CCOc1ccccc1OC(=O)c1ccco1,4.1,4.6
FC(F)(F)c1cnc(Oc2ccc(-c3nnco3)cc2)c(Cl)c1,-0.8,30.8*
Cc1cc[n+](-c2nc([O-])n(-c3ccccc3)c2C=O)cc1,-3.9,1.1
CC(OC(=O)c1snc(C(=O)NC2CCCCC2)c1N)C(=O)NC1CCCCC1 (stereo not given),4.0,3.0
Cc1ccc2c(c1)SC1=NC(c3ccccc3)(C(F)(F)F)NC(=O)N12 (stereo not given),-8.1,17.0
CCCC1CCc2c(sc(N)c2C(N)=O)C1 (stereo not given),52.3*,7.2
CC(=O)Oc1ccc2c(C)cc(=O)oc2c1,6.4,32.2*
O=C(NC(NC(=O)c1ccccc1)c1ccccc1)c1ccccc1,14.8,-14.9
CCOCCC(=O)Nc1cc(Cl)ccc1OC,2.5,-0.5
CCOc1cccc2cc(C(N)=O)c(=NCc3ccccc3)oc12,51.8*,-7.9
FC(F)(F)c1cnc(Oc2ccccc2-c2nnco2)c(Cl)c1,-4.2,6.9
Clc1ccc(CSc2nnc(-c3ccccn3)n2Cc2ccco2)c(Cl)c1,4.1,1.5
O=C(c1ccc2c(c1)OCO2)N1CCN(c2ccc(F)cc2)CC1,3.8,33.2*
CCOC(=O)C1=C(C)NC2=C(C(=O)CC(C)(C)C2)C1c1coc2ccccc2c1=O (stereo not given),6.6,5.0
Cc1ccc(NCc2nnc(SCC(=O)Nc3cccc(O)c3)n2CC2CCCO2)c(C)c1 (stereo not given),6.0,4.8
CCOC(=O)c1ccc(CC2S/C(=C(\C#N)C(C)=O)NC2=O)cc1 (stereo not given),2.8,13.2
CCC(=O)N1CCN(c2ccccc2NC(=O)COc2cc(C)ccc2C(C)C)CC1,5.5,6.2
O=C(Nc1ccc(N2CCN(C(=O)c3ccccc3)CC2)cc1)c1ccc2c(c1)OCO2,36.0,·
COCCOC(=O)c1c(C)n(C)c2ccc(OC(=O)C3CC3)cc12,8.3,6.1
CCOC(=O)c1c(NS(C)(=O)=O)sc2c1CCC(C)C2 (stereo not given),-4.5,6.9

# Compound activity (PubChem)
